MazEF act: activators of E. coli MazEF toxin-antitoxin RNase, primary screen, biochemical, fluorescence, uHTS; hit rate 0.32% among 350,000; activation, % at 20 µM; Endoribonuclease toxin MazF (Escherichia coli (strain K12)), P0AE70; AID 504720, 2011; FAM/BHQ RNA-DNA oligo cleavage fluorescence, 5 h; in the data active means activation above about 50%
Target sequence (P0AE70 whole entry, looked up): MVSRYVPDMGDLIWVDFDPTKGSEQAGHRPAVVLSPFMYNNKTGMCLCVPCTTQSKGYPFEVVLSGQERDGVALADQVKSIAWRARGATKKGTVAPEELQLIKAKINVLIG
Mtb FBA inh: Mtb FBA enzyme inhibitors, primary screen, biochemical, fluorescence, strain H37Rv | Fructose-bisphosphate aldolase (Mycobacterium tuberculosis (strain ATCC 25618 / H37Rv)), … | purified M. tuberculosis FBA, fluorescence read-out | AID 588726, 2011 | inhibition, % at 1 µM | hit rate 2.3% among 360,000; in the data active means inhibition above about 27%
Target sequence (P9WQA3 whole entry, looked up): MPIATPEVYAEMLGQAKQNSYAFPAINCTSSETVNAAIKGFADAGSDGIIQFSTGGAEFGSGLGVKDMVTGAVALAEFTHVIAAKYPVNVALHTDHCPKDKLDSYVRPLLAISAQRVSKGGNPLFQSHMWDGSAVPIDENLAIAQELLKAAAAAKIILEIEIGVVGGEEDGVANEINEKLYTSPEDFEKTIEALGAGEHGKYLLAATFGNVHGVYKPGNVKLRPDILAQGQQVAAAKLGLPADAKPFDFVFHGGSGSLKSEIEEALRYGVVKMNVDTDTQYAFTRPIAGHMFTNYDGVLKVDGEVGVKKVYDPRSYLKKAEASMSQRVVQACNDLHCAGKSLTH
GDH-TPI counter: GDH-TPI coupling enzyme inhibitors, primary screen, artefact control for M. tuberculosis FBA inhibitor project, biochemical, absorbance, full deck. GDH-TPI coupled enzyme counterscreen, NADH absorbance. inhibition, % at 4.8 µM. hit rate 1.2% among 360,000
Mtb bLac sens: beta-lactam sensitization of Mtb H37Rv, H37Rv; M. tuberculosis H37Rv growth with meropenem, percent inhibition; hit rate 0.27% among 330,000; inhibition, % at 25 µM; call rule not given here;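 further: growth measured after seven days incubation then overnight dye step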
CCHF vOTU inh: CCHFV vOTU protease inhibitors, primary screen, biochemical, Pep-AMC substrate, fluorescence | hit rate 0.55% among 370,000 | inhibition, % at 11.5 µM | Crimean-Congo hemorrhagic fever virus L polyprotein viral ovarian tumor (vOTU) protease … | AID 651958, 2012
Numbers stand for hits; i = inactive; ? = inconclusive; nt = not tested or not shown; + = active, no number. This is a sample that favours compounds with a hit; in the whole collection about 4% have one here. Unless noted, no stated cut-off is given here; in the data, active means inhibition above about 30%; inactive means the rest.

SMILES | MazEF act | Mtb FBA inh | GDH-TPI counter | Mtb bLac sens | CCHF vOTU inh
CCOC(=O)c1cc(-c2cccc(C(F)(F)F)c2)nc2nc(SC)[nH]c(=O)c12 | i | i | i | i | i
CCOC=C1C(=O)N(C(C)=O)c2cc(OC)c(OC)cc21 | i | i | i | nt | i
O=C(Cn1ccc(NC(=O)OCc2ccccc2)nc1=O)NCc1ccc2c(c1)OCO2 | 58 | i | i | i | i
COc1ccc(Cn2cc3c(-c4ccc(F)cc4)nnc-3c3cc(OC)c(OC)cc32)cc1 | 558 | i | i | i | i
CC(=O)Nc1c(Cl)cnn(-c2ccccc2)c1=O | i | i | 43.5 | i | i
Cc1nc(-c2ccccc2)sc1-c1ccnn1C | i | 124 | i | i | i
O=C(O)c1ccccc1-c1ccccc1C(=O)Nc1ccc(-c2nc3cc(Cl)ccc3o2)cc1 | i | i | i | i | i
O=C(CSc1nnc(COc2ccccc2)n1-c1ccc(Cl)cc1)Nc1ccc2c(c1)OCCO2 | nt | nt | nt | nt | i
C/C(=N\Nc1nc2ccccc2[nH]1)c1ccc2c(c1)OCCO2 | i | i | i | i | i
CCc1cc(=O)oc2c3c(cc(OCC(=O)NCCC(=O)O)c12)OC(C)(C)CC3 | i | 177 | i | i | i
COc1ccc(S[C@]2(C(=O)N3CCCC3)CC(=O)N(c3ccsc3)[C@@H]2c2ccc(OC)cc2)cc1 | nt | nt | nt | nt | i
CC(C)Cn1c(-c2ccccc2)nc(=S)c2c1CCCC2 | i | i | 34 | i | i
O=c1c2ccccc2nc(/C=C/c2ccc(O)cc2)n1CCc1ccccc1 | i | i | i | i | i
CCc1ccc(CN(C)C(=O)c2cc(=O)c3ccccc3o2)cc1 | i | i | i | i | i
COc1ccc2oc(=O)c(C(=O)NC3CCCCCC3)cc2c1 | i | i | i | i | i
COc1cccc(Nc2nc(-c3ccccc3O)nc3ccccc23)c1 | 74.7 | i | i | i | i
O=C(N/N=C/c1c(O)n(-c2ccccc2)c(=O)[nH]c1=O)c1ccncc1 | i | i | 31 | i | i
Cc1csc(NC(=O)/C=C/c2ccco2)n1 | i | i | 33 | i | i
COc1ccc(/C(C)=N/N=C2/NC(=O)CC(C(=O)O)S2)cc1F (centres undefined) | i | i | 52 | i | i
O=C(O)c1cc(N/N=C/C=C/c2ccccc2[N+](=O)[O-])ccc1Cl | i | i | 38.2 | i | i
COc1ccc(S(=O)(=O)N2CCC(C(=O)NN3CCCCC3)CC2)cc1OC | i | i | i | i | i
Nc1ccc(C(=O)Nc2nc3ccccc3s2)cc1 | i | i | 34 | i | i
CCCC(C(=O)Nc1ccc(C)c(S(=O)(=O)N2CCOCC2)c1)c1ccccc1 (centres undefined) | i | i | i | i | i
CC1(C)Oc2ccc(C(=O)NCCCN3CCCC3)cc2NC1=O | nt | nt | nt | nt | i
CC(=O)OCC1OC(n2ccc3ccccc32)C(OC(C)=O)C(OC(C)=O)C1OC(C)=O (centres undefined) | i | i | i | i | i
SMILES | MazEF act | Mtb FBA inh | GDH-TPI counter | Mtb bLac sens | CCHF vOTU inh
COc1ccccc1C1C(C(C)=O)=C(O)C(=O)N1c1ccc(O)cc1 (centres undefined) | i | i | 42 | i | i
COc1ccc(Cn2cc(CN3[C@@H](Cc4ccccc4)COc4cc(Br)ccc4S3(=O)=O)nn2)cc1 | nt | nt | nt | nt | i
CCN=C1NC(CCc2ccccc2)C(C(=O)OC)=C(C)N1Cc1ccccc1C(F)(F)F (centres undefined) | nt | nt | nt | nt | i
CC(C)(C)C1CCC(=NNS(=O)(=O)c2ccc(Br)cc2)CC1 (centres undefined) | 66.0 | i | i | i | i
COCCn1c(-c2ccccc2)nc(=S)c2c1CC(C)(C)OC2 | i | i | 37 | i | i
CC(=O)Nc1cc(-c2cccc(NS(C)(=O)=O)c2)cn2c(-c3cccc(C(F)(F)F)c3)cnc12 | nt | i | i | nt | i
COc1ccc(NCC(=O)N/N=C/C=C\c2ccccc2)cc1 | i | i | 31 | ? | i
COC(=O)[C@]12C[C@H](CC(=O)N3CCCC3)C(=O)N(Cc3ccccc3)C1=C[C@H](C1CCCC1)O[C@@H]2C | nt | nt | nt | nt | i
Cc1ccccc1NCC(=O)N/N=C/c1c(C)c(C(=O)c2ccc(Cl)cc2)n2ccccc12 | i | i | 32 | i | i
COc1ccc(OC)c(-c2csc(N(Cc3ccco3)C(=O)c3cccs3)n2)c1 | i | i | i | i | i
N#C/C(=C\c1ccccc1[N+](=O)[O-])C(=O)NC1CCCCC1 | 423 | i | i | i | i
CN(CCNC(=O)c1cc2c(=O)n(C)c3ccccc3c2n1C)Cc1ccccc1 | i | i | i | i | i
COC(=O)CC#C[C@H](C)[C@@H](NS(=O)(=O)c1ccc([N+](=O)[O-])cc1)C(C)(C)C | nt | nt | nt | nt | i
O=C(NCc1ccco1)c1cc2nc(-c3ccc4c(c3)OCO4)cc(C(F)(F)F)n2n1 | i | i | i | i | i
CC1OC(Oc2ccc3ccc(=O)oc3c2-c2c(O)ccc3cc(Oc4ccc5ccc(=O)oc5c4)c(=O)oc23)C(O)C(O)C1O (centres undefined) | i | i | 45 | i | i
Cc1c(O)c(CN2CCCC2)cc2c1oc(=O)c1ccccc12 | i | i | i | i | i
COc1ccc(S[C@]2(C(=O)NCC(C)C)CC(=O)N[C@@H]2c2ccc(OC)cc2)cc1 | nt | nt | nt | nt | i
CN(Cc1cn(Cc2ccccc2)nn1)S(=O)(=O)c1ccc(F)cc1Br | nt | nt | nt | nt | i
C/C(=N/NC(N)=S)c1cc2ccc(O)cc2oc1=O | i | 129 | i | i | i
Cc1nc(NCCc2ccc(S(N)(=O)=O)cc2)c2c(C)c(C)sc2n1 | i | i | i | i | i
COc1ccc2cc3c(N)nn(C(=O)c4ccccc4Cl)c3nc2c1 | i | i | 35.8 | i | i
CC1(C)CC(=O)c2sc(NC(=O)CN3C(=O)CCC3=O)nc2C1 | i | i | 32 | i | i
Oc1cccc2cnccc12 | i | i | i | i | i
Cc1cc2c(c(=O)o1)[C@@]1(C(=O)N(C)c3ccccc31)C1=C(CC(C)(C)CC1=O)O2 | nt | nt | nt | nt | i
COc1ccc(S(=O)(=O)c2ccc(O)cc2)cc1 | i | i | i | i | i
SMILES | MazEF act | Mtb FBA inh | GDH-TPI counter | Mtb bLac sens | CCHF vOTU inh
C#CCn1c(O)c(N=NC(=O)C(O)c2ccccc2)c2ccccc21 (centres undefined) | i | i | 31 | i | i
CN(C)C(=O)COc1ccc2cc(-c3ccccc3)c(=O)oc2c1 | i | + | 53 | i | i
N#Cc1c(N)c(C#N)c(-c2ccc(O)cc2)c2c1CCCC2 | i | i | i | i | i
CCOc1cc(/C=C2/SC(=S)N(CC3CCCO3)C2=O)ccc1O (centres undefined) | + | i | i | i | i
CCOC(=O)Cc1csc(NC(=O)CC(C)(C)C)n1 | i | i | i | i | 30
COC(=O)[C@]1(C#N)CC(=O)N(C(C)C)[C@@H]1c1ccccc1 | nt | nt | nt | nt | i
